# Test results as given in the supplement of paper PMC10105736.
# A number with no mark means an inactive call.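 Rule for the calls: active = MAPPIT score above the 99th percentile of random reference set scores in the same batch; inactive = at or below it.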
# Columns and labels:
# Experiment in all cases: MAPPIT interaction score (arbitrary units); higher = stronger binary interaction signal, active = hit call of the paper
# CycG = conditions: MAPPIT configuration: N-N; pair source set: Finley_Y2H
# c-cup = conditions: MAPPIT configuration: N-N; pair source set: Finley_Y2H
# ix = conditions: MAPPIT configuration: N-N; pair source set: Finley_Y2H
# Cpr62Ba = conditions: pair source set: RRS
# Dhod = conditions: MAPPIT configuration: N-N; pair source set: Curagen_high_conf
# cindr = conditions: MAPPIT configuration: N-N; pair source set: Lit-BM-16
# Deaf1 = conditions: MAPPIT configuration: N-N; pair source set: screen_1
# Dif = conditions: pair source set: Lit-BM-16
# DIP1 = conditions: MAPPIT configuration: N-N; pair source set: screen_2
# kermit = conditions: MAPPIT configuration: N-N; pair source set: Curagen_high_conf
# shv = conditions: MAPPIT configuration: N-N; pair source set: Curagen_high_conf
# DnaJ-1 = conditions: MAPPIT configuration: N-N; pair source set: Lit-BM-16
# Dlc90F = conditions: MAPPIT configuration: N-N; pair source set: Finley_Y2H
# Mtap = conditions: MAPPIT configuration: N-N; pair source set: screen_1
# Cyp1 = conditions: pair source set: Lit-BM-16
# Dfd = conditions: MAPPIT configuration: N-N; pair source set: Finley_Y2H
# 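Note: HEK293T cells with Epo stimulation, STAT-responsive firefly luciferase reporter, fold induction versus unstimulated cells divided by the larger fold induction of two negative controls lacking either bait or prey.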
binder,measurement,setting,value
mldr (protein) MYNLRLLRNLLPIAGHAHPRWLASQHKRRPQPGSLPADRLDQLRSDLFERRHELSGAEWTEVRRSLVDGYKHINGHNVDAVILGVCSAPNQLSLAKSYVEFLRSRGSKPNAATLGRLLRVYNAAYHERPLSEAEQSEILQICRSLQAEHETLDASSCENVIHGLVATSGDDWQRGLPLLEMMKVTSTPSVAAYSALAEKAFSVATPEQELAWRLLEEMATARKPPKCEVYLALLNRLANETAQLPAQLSLLLQFLERHEILVSQRVAIRLQELSSQVPQLLHTRTTHLGGLGKCQSCQQHLQPVAISDEEFRQLSECFLERVLIRRDVFQRSTPEEVARFKKFVEKTAPYDCVIDGLNVAYSTGTKKTPQQLAKLVATVVRHFREQDKRVLVLGREHMRNWSKQAMHYVHCNASLFLTSNLSHDDPFLLYATLRSGQETDFFSRDLMRSHAFHLGTELKPIFRRWQQEHQFSLVTQTQTGQIIVKEPVRHRLCAHQVADTWHVPYCAQYTPHPTDSFEVPANWLCIQMKEQTIPATKTKTKTTR,MAPPIT interaction score,CycG,-0.0303
same,MAPPIT interaction score,c-cup,-0.00733
same,MAPPIT interaction score,ix,0.483
Rad60 (protein) MSDDDCDIFSAARKRIPEIALPKNPYNLGNDSFSKEVDYDFIEDLPKKSTKTGKRKNPAATRKNPPKSQDDASPPKQAEHKAVEPEEDMRTERSLSPVSLLILEMEKKNGQQSDVEKHAKENDVGPVARRTRSSLNRSEMAPPPVSPTVEVPTQTKPKKRGQKKRTSLTTTTSNSASMEVSLPSIVGQNNEHISRRWTLAEVAARSKVVDSIDLVSAVAPRVEGFVNLDSEDEGEKEAPPVVEEENIFDNDNPTIEVALSWLGEIQIYKLRQHQKFKHLFKELASRNGIDENDITVDMYYNFVGPEDTPHSIGLKSFHTLTGHPTKSHNNNNVAAKIDYNPEALCRKPKKFQVKVQADKWKHPLVIPMKKTDNFKIIFIKCAEELNCDPRTIKLFFDGDLLDPNDTPNNQDMEGNEVIDLKIKA,MAPPIT interaction score,Cpr62Ba; MAPPIT configuration: N-C,-0.181
same,MAPPIT interaction score,Cpr62Ba; MAPPIT configuration: N-N,1.45
bsk (protein) MTTAQHQHYTVEVGDTNFTIHSRYINLRPIGSGAQGIVCAAYDTITQQNVAIKKLSRPFQNVTHAKRAYREFKLMKLVNHKNIIGLLNAFTPQRNLEEFQDVYLVMELMDANLCQVIQMDLDHDRMSYLLYQMLCGIKHLHSAGIIHRDLKPSNIVVKADCTLKILDFGLARTAGTTFMMTPYVVTRYYRAPEVILGMGYTENVDIWSVGCIMGEMIRGGVLFPGTDHIDQWNKIIEQLGTPSPSFMQRLQPTVRNYVENRPRYTGYSFDRLFPDGLFPNDNNQNSRRKASDARNLLSKMLVIDPEQRISVDEALKHEYINVWYDAEEVDAPAPEPYDHSVDEREHTVEQWKELIYEEVMDYEAHNTNNRTR,MAPPIT interaction score,Dhod,1.59
same,MAPPIT interaction score,cindr,0.0365
Clamp (protein) MEDLTKNIIFTNAINGQPATIQYQTADGTILKQPKIEGQKTEQQPTFYYTTNGNGGTVNLAQLATTDDNKTCYIAQPVGGYNYALVNGMPLNQGAALGIATVDAQGRIQIVNQNKPIAANTISNISFKCDVCSDMFPHLALLNAHKRMHTDGEQQQQQQHNAQAGGDSIAVVSAQGLVQAQNIIGNGQMGQIQIVSSDTLEPVQQSVMQQQQHESKASKCINCGSSMLQQSKRKGPKQVRCESCMQAEQTAQQQQQLFVAQDGQMAHPVQIISTTPQAQAQLQQIVAAQTGGTTPKREASSGSGHHPVKKRNSQQMTKCQKCNGSGVVLVGQHSHASHSGVGGSVKQSVTVKTENPSKPFSCNICGGLFSRYSSLWSHKKLHSGEKNYKCSICGLAFAKAVYLKNHARIHTGEKPYKCQTCGMQFSQSPHLKNHERTHSGERPYVCGVCDKGFARHATLWNHRRIHTGEKPYKCEICGSAFSQAAHLKNHAKVHSGEKPYKCEICSAAFADRFALKRHRGIHQKYGQTAPRQTSSDGMIVHKQEIPDMEDEAQQEVIIGGL,MAPPIT interaction score,Deaf1,0.235
Rel (protein) MNMNQYYDLDNGKNVMFMNDASSTSGYSSSTSPNSTNRSFSPAHSPKTMELQTDFANLNLPGGNSPHQPPMANSPYQNQLLNNGGICQLGATNLINSTGVSFGVANVTSFGNMYMDHQYFVPAPATVPPSQNFGYHQNGLASDGDIKHVPQLRIVEQPVEKFRFRYKSEMHGTHGSLNGANSKRTPKTFPEVTLCNYDGPAVIRCSLFQTNLDSPHSHQLVVRKDDRDVCDPHDLHVSKERGYVAQFINMGIIHTAKKYIFEELCKKKQDRLVFQMNRRELSHKQLQELHQETEREAKDMNLNQVRLCFEAFKIEDNGAWVPLAPPVYSNAINNRKSAQTGELRIVRLSKPTGGVMGNDELILLVEKVSKKNIKVRFFEEDEDGETVWEAYAKFRESDVHHQYAIVCQTPPYKDKDVDREVNVYIELIRPSDDERSFPALPFRYKPRSVIVSRKRRRTGSSANSSSSGTESSNNSLDLPKTLGLAQPPNGLPNLSQHDQTISEEFGREKHLNEFIASEDFRKLIEHNSSDLEKICQLDMGELQHDGHNRAEVPSHRNRTIKCLDDLFEIYKQDRISPIKISHHKVEKWFIEHALNNYNRDTLLHEVISHKKDKLKLAIQTIQVMNYFNLKDVVNSTLNADGDSALHVACQQDRAHYIRPLLGMGCNPNLKNNAGNTPLHVAVKEEHLSCVESFLNGVPTVQLDLSLTNDDGLTPLHMAIRQNKYDVAKKLISYDRTSISVANTMDGNNALHMAVLEQSVELLVLILDAQNENLTDILQAQNAAGHTPLELAERKANDRVVQLLKNVYPEKGELAMTWIPCKVKEEIDSSSDESSDAGQLEIKSEEMDIETKDEDSVELDLSSGPRRQKDESSRDTEMDNNKLQLLLKNKFIYDRLCSLLNQPLGHGSDPQDRKWMQLARQTHLKQFAFIWLGAEDLLDHVKRKGASVEFSTFARALQAVDPQAYALLVNPT,MAPPIT interaction score,Dif; MAPPIT configuration: N-C,3.09
same,MAPPIT interaction score,Dif; MAPPIT configuration: N-N,1.57
Mob4 (protein) MKMADGSTILRRNRPGTKSKDFCRWPDEPLEEMDSTLAVQQYIQQLIKRDPSNVELILTMPEAQDEGVWKYEHLRQFCMELNGLAVRLQKECSPSTCTQMTATDQWIFLCAAHKTPKECPAIDYTRHTLDGAACLLNSNKYFPSRVSIKESSVTKLGSVCRRVYRIFSHAYFHHRRIFDEFEAETYLCHRFTHFVTKYNLMSKENLIVPINVGENAAPGESEA,MAPPIT interaction score,DIP1,0.606
same,MAPPIT interaction score,kermit,0.744
same,MAPPIT interaction score,shv,0.755
Mlf (protein) MSLFGALMGDFDDDLGLMNNHMNHTMNAMNMQMRSMNRLMNSFMPDPFMQVSPFDQGFQQNALMERPQMPAMPAMGLFGMPMMPNFNRLLNADIGGNSGASFCQSTVMTMSSGPDGRPQIYQASTSTKTGPGGVRETRRTVQDSRTGVKKMAIGHHIGERAHIIEKEQDMRSGQLEERQEFINLEEGEAEQFDREFTSRASRGAVQSRHHAGGMQAIMPARPAAHTSTLTIEPVEDDDDDDDDCVIQEQQPVRSSAGRHYSSAPTAPQNSGNIATAAAPTPTSSPTTYDTSNGNNNNYVSSRRSYLRNGHGHSLATPRRPLRTPPSSPLATVSTSPSIHPHPYAANPRRQQRAVKHFHTEDEAASSYKAVKRGKKK,MAPPIT interaction score,DnaJ-1,-0.321
Mtap (protein) MITIKCKDTNLDPLPVKIGIIGGSGLDDPDILEQRQERVVETPYGEPSDALIEGEINGVQCVLLARHGRKHDIMPSNVNYRANIWALRDVGCTHLIVSTACGSLREEIKPGNLVVPHDFIDRTTKRLQTFYDGKAQSPRGVCHLPMFPAFSERTRNILLQAAKELEIPAHDKATIVTIEGPRFSSRSESHMFRQWGGDLINMTTCPEVVLAKEAGLLYGSVAIATDYDCWRMGCEGVNVQDVLRTFAENVIKVKKILVNAVGRIAKEDWSEDILNAKQCVCNNTMSGAM,MAPPIT interaction score,Dlc90F,0.638
same,MAPPIT interaction score,Mtap,5.81 (active)
Eno (protein) MSWTASVFLRTSTTSMKFLRLRWPLPRIPQNKSANVAPRFRSKSAVSQLSSGFKFVQIRKSTCDSNEMTIKAIKARQIYDSRGNPTVEVDLTTELGLFRAAVPSGASTGVHEALELRDNDKANYHGKSVLKAVGHVNDTLGPELIKANLDVVDQASIDNFMIKLDGTENKSKFGANAILGVSLAVAKAGAAKKGVPLYKHIADLAGNKEIILPVPAFNVINGGSHAGNKLAMQEFMILPTGATSFTEAMKMGSEVYHHLKNVIKAKFGLDATAVGDEGGFAPNIQSNKEALNLISDAIAKAGYTGKIEIGMDVAASEFYKDGQYDLDFKNEKSDKSQWLPADKLANLYQEFIKDFPIVSIEDPFDQDHWEAWSNLTGCTDIQIVGDDLTVTNPKRIATAVEKKACNCLLLKVNQIGTVTESIAAHLLAKKNGWGTMVSHRSGETEDSFIGDLVVGLSTGQIKTGAPCRSERLAKYNQILRIEEEIGAGVKFAGKSFRKPQ,MAPPIT interaction score,Cyp1; MAPPIT configuration: N-C,0.69
same,MAPPIT interaction score,Cyp1; MAPPIT configuration: N-N,-0.102
Aladin (protein) MAALSNLKQCPPFSTLPDLALRHNHIPELERYPQINLNSELLANPAGQRYYGGQSFVSVNEGVLKRIARSFFNGGFWKTLEEARSPETREQAPLIAQAGDLIAQFLGLATGLRILPHTQQLSAERIAQFVETRDWLNSDVRYLAWNQHFFCLAVAGVDDVVRIYTKSSSATTATVLKSPSQTQITCMAWRPLCASEIVIGCRQGLCFWEVDSTLHLGRTNAPSEIFKYPNNLPITSMQWNKDGTQLATASIGDRSIIIWQPDTGMMQPLKRLGPPGSLLKWSPDNDWLFAATVDRVFRVWNCHQQWTTERWVCGPGGYVQTACWSPCGRFLLFVSSAEPILYRLQFVQQSLLSSSADEKEILPIADLNACSIDANRTLVGGPAQQLAWDPHGNYLVVTFKATNCIAVFRTFIQKFDLQISAAYYLSGETAAEHPSFICFQPLYEDNDRSVLTIAWSSGRIQYYAFD,MAPPIT interaction score,CycG,-0.0444
eIF3i (protein) MRPLMLQGHERSITQIKYNREGDLLFSCSKDQKPNVWYSLNGERLGTYDGHQGAVWCLDVDWESRKLITGAGDMTAKIWDVEYGTVIASIPTKSSVRTSNFSFSGNQAAYSTDKAMGQSCELFLIDVRNADSSLSEQEPTLRIPMTESKITSMLWGPLDETIITGHDNGNIAIWDIRKGQKVVDSGTDHSAGINDMQLSKDGTMFVTASKDTTAKLFDSESLMCLKTYKTERPVNSAAISPIMDHVVLGGGQDAMEVTTTSTKAGKFDSRFFHLIYEEEFARLKGHFGPINSLAFHPDGKSYASGGEDGFVRVQTFDSTYFENIFE,MAPPIT interaction score,Dfd,0.00823
